Source: PubChem BioAssay
A selection: hits, their analogues and other compounds. The true share with any hit is near 10%.
HP1b chromo inh: HTS for Inhibitors of HP1-beta Chromodomain Interactions with Methylated Histone Tails; Chromobox protein homolog 1 (Homo sapiens), P83916; AlphaScreen HP1-beta / biotin-H3K9me3 peptide binding; Potency, µM (top dose mostly 114 µM), most hits filed as inhibitors; actives 0.56% (n = 390,000); AID 540317, 2011; also: nearly all actives have a fitted effect of over 70% in size
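Compound inhibition of the preformed complex between 50 nM HP1-beta and 50 nM biotinylated H3K9me3 peptide was read by AlphaScreen. Buffer was PBS pH 7.4 with 0.01% Tween-20. Incubations ran 30 min at room temperature, with 10 ug/mL donor/acceptor beads.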
CtBP-E1A blk: qHTS Assay for Inhibitors of the CtBP/E1A Interaction. CtBP / adenovirus E1A interaction (AlphaScreen). AlphaScreen GST-E1A/His-CtBP binding, 1536-well; active compounds read low. activity change, % (test concentration not listed). actives 0.49% (n = 340,000); in the data active = activity change below about -65%; inconclusive = mostly about -30% to -63%
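Protein mix (5X: 125 nM each GST-E1A, His-CtBP) was incubated with pinned compound 2 h at 37 deg C in dark, in 50 mM Tris pH 8.0 buffer with 300 mM NaCl. Glutathione donor and nickel acceptor beads followed; AlphaScreen signal read after 1 h.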
BAZ2B block: qHTS Assay for Inhibitors of BAZ2B | Bromodomain adjacent to zinc finger domain protein 2B (Homo sapiens), Q9UIF8 | AlphaScreen BAZ2B-H3K14Ac peptide displacement | Potency, µM (highest dose often 114 µM), hits mostly inhibitors | actives 4.4% (n = 360,000); also: nearly all actives have a fitted effect of over 60% in size
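Inhibition is scored as reduced AlphaScreen emission. The BAZ2B/b-H3(5-23)K14Ac complex (50 nM each) in PBS pH 7.4, 0.01% Tween-20 meets compound (up to 110 uM) for 30 min at RT before bead addition.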
G9a inh: qHTS Assay for Inhibitors of Histone Lysine Methyltransferase G9a. Histone-lysine N-methyltransferase EHMT2 (Homo sapiens), Q96KQ7. G9a H3K9 monomethylation, AlphaScreen, 2 h. Potency, µM (doses to about 102 µM), hits mostly inhibitors. actives 8.8% (n = 350,000); also: nearly all actives have a fitted effect of over 75% in size
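Step 1: enzyme (final 20 nM) with compound, 15 min RT. Step 2: substrate peptide 500 nM and SAM 20 uM, 2 h RT. Step 3: anti-H3K9me1 antibody and AlphaScreen beads, 10 min, then plate read.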
JMJD2A Tudor: qHTS Assay for Inhibitors of JMJD2A-Tudor Domain. Potency, µM (series often up to 114 µM), actives largely listed as inhibitors. actives 4.4% (n = 390,000). AID 504339, 2011. AlphaScreen JMJD2A-Tudor / H3K4me3 peptide binding; also: nearly all actives have a fitted effect of over 50% in size
Six1-Eya2 blk: qHTS Assay for Inhibitors of the Six1/Eya2 Interaction | AlphaScreen GST-Six1/His-Eya2 binding, biochemical; active compounds read low | actives 0.56% (n = 360,000) | activity change, % (test concentration not listed) | Homeobox protein SIX1 (Homo sapiens) + Protein phosphatase EYA2 (Homo sapiens), …; in the data active = activity change below about -65%; inconclusive = mostly about -30% to -63%
Target sequence (O00167 whole entry, looked up): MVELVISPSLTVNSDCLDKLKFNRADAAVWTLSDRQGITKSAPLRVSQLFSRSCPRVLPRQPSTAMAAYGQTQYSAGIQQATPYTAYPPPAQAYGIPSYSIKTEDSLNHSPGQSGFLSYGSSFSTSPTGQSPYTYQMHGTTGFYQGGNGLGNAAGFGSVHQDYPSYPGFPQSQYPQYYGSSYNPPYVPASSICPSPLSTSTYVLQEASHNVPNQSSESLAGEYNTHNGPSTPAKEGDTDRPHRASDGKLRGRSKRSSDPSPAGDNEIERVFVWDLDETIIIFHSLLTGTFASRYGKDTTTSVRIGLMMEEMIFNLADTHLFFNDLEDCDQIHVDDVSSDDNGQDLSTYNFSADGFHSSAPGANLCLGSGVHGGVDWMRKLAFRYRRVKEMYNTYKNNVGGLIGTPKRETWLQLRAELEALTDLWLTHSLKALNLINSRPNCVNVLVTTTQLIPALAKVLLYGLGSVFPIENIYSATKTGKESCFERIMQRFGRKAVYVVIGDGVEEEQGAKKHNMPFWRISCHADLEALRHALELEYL
Target sequence (Q15475 whole entry, looked up): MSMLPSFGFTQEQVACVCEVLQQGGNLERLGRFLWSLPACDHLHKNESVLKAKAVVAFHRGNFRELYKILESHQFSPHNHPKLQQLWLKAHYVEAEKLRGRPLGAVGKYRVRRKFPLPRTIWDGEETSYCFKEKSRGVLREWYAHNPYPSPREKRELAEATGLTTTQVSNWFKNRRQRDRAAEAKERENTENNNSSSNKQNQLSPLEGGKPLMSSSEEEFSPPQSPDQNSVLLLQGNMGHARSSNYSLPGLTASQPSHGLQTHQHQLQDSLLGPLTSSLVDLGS
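AlphaScreen with GST-Six1 and His-Eya2 (5X mix: 250 nM and 500 nM), glutathione donor and nickel acceptor beads; buffer 50 mM Tris pH 8.0, 300 mM NaCl, 1 mM TCEP; 1 h at 37 C in the dark.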
12-hLO cuvette: Cuvette-Based Assay for Inhibitors of 12-hLO (12-human lipoxygenase): 8HQ Series - Round 1; AID 2163, 2009; Potency, µM, actives largely listed as inhibitors; purified 12-hLO, cuvette UV 234 nm product formation; shares compounds with BAZ2B block; actives 60% (n = 35);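 active = compounds that slowed 12-hLO product formation enough to yield a measured IC50 potency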
KDM4E inh: Inhibitors of Human Jumonji Domain Containing 2E (JMJD2E): 8HQs - Round 1; shares compounds with BAZ2B block; JMJD2E demethylase, FDH-coupled NADH fluorescence (FDH is formaldehyde dehydrogenase); Potency, µM (highest dose often 57 µM), most hits filed as inhibitors; actives 89% (n = 130); AID 493212, 2011
ME-1 prolif: qHTS Assay for Compounds Blocking the Interaction Between CBF-beta and RUNX1 for the Treatment of Acute Myeloid Leukemia: ME-1 cellular proliferation; shares compounds with BAZ2B block; ME-1 cell proliferation, ATP luminescence, 48 h; Potency, µM (highest dose often 56.1 µM), hits mostly inhibitors; actives 20% (n = 140); AID 504370, 2011
Numbers stand for hits; . = inactive; ? = inconclusive; / = not tested or not shown; [ ] = remark or other dose. Unless noted, calls follow the shape of the dose curve; as a rule, active = well fitted curve in the direction sought with a large enough effect; inconclusive = small, poorly fitted or top-dose-only effect, or another doubt; inactive = no such curve, though single readings can be large; an effect the other way counts as inactive or inconclusive.

SMILES	HP1b chromo inh	CtBP-E1A blk	BAZ2B block	G9a inh	JMJD2A Tudor	Six1-Eya2 blk	ME-1 prolif	others
O=C(NCCC1=CCCCC1)c1coc(=O)c(Br)c1	.	.	.	.	.	.	/
CC(=O)/C(N=Nc1cc2c(c([N+](=O)[O-])c1C)C(C)(C)CC2(C)C)=C(\C)O	.	.	.	?	?	.	/
CC1CCN(C(=O)COC(=O)CSc2ccc(C(N)=O)cc2[N+](=O)[O-])CC1	.	.	.	.[2.33 µM]	.	.	/
O=C(O[C@@H]1OC2COC(=O)c3cc(O)c(O)c(O)c3-c3c(cc(O)c(O)c3O)C(=O)O[C@@H]([C@H]1O)[C@@H]2O)c1cc(O)c(O)c(O)c1	.	.	0.79µM	1.6µM	/	?	?
Cc1ccc(S(=O)(=O)C=CS(=O)(=O)c2ccc(C)cc2)cc1	/	.	/	/	/	.	/
Cc1cc2c(s1)c1cnn(Cc3cccc([N+](=O)[O-])c3)c(=O)c1n2C	/	/	/	/	.	/	/
Cc1ccc(N2CC(NC(=O)/C=C\c3ccc4c(c3)OCO4)CC2=O)cc1 (stereo not drawn)	.	/	.	.	.	/	/
O=C(O)c1cccnc1C(=O)O	.	.	6.3µM	3.5µM	0.89µM	?	.
O=C(c1cccc(NS(=O)(=O)c2ccc(F)cc2)c1)N1CCN(c2ccccc2)CC1	.	.	.	.	.	.	/
Cc1cc(O)c(C=O)c2c1C(=O)Oc1c(COC(=O)/C=C/C(=O)O)c(O)c(C(=O)O)c(C)c1O2	/	/	/	?	/	/	.
O=c1c(O)cccc2cc(O)c(O)c(O)c12	?	/	0.79µM	0.56µM	0.89µM	?	?
COc1cccc2c1NC(C(=O)O)C1CC=CC21 (stereo not drawn)	20µM	.	3.5µM	2.5µM	8.9µM	?	?
Cc1ccsc1/C=N/Nc1ccc(C(=O)O)cc1	.	/	.	.	.	.	/
Cc1ccn2c(=O)nc(SCC(=O)N3N=C(c4cccs4)CC3c3ccc(F)cc3)nc2c1 (stereo not drawn)	.	.	.	.	.	.	/
CC(=O)NC(C)c1cc(Cl)c2cccnc2c1O (stereo not drawn)	.	/	35µM	.[12.7 µM]	79µM	/	/	12-hLO cuvette=.;KDM4E inh=29µM
O=C(CCC(=O)Nc1ccc(F)cc1)N/N=C/c1ccc(O)cc1O	.	?	.	.	.	?	/
COCc1cc(O)c(O)c(O)c1-c1c(COC)cc(O)c(O)c1O	/	/	/	1µM	/	/	.
COc1ccc(Oc2nc(-c3ccccn3)ncc2OC)cc1	.	.	28µM	?	89µM	?	?
C=C1c2cccc(O)c2C(O)=C2C(=O)[C@@]3(O)C(O)=C(C(N)=O)C(=O)[C@@H](N(C)C)[C@@H]3[C@@H](O)[C@H]12	/	/	/	4µM	/	/	.
CCOC(=O)/C(C#N)=C/c1ccc(OC(=O)c2ccccn2)cc1	.	.	4.5µM	4.5µM	0.79µM	-87	.
CC(=O)NCc1cc(Cl)c2cccnc2c1O	/	/	10µM	.[12.7 µM]	/	/	/	12-hLO cuvette=.;KDM4E inh=20µM
CCc1sc(N)nc1-c1ccccc1	.	.	?	?	.	.	.
CCC(=O)NC(C)c1cc(Cl)c2cccnc2c1O (stereo not drawn)	.	/	32µM	.[12.7 µM]	79µM	/	/	12-hLO cuvette=50µM;KDM4E inh=29µM
O=C(N/N=C/c1ccc2c(c1)OCO2)/C(=C/c1ccc2c(c1)OCO2)NC(=O)c1ccccc1	.	.	.	.[12.7 µM]	.	.	/
COC(=O)[C@]12CCCCC=C1N(CCC1=CCCCC1)C(=O)[C@H](CC(=O)N1CCCCC1)C2	/	.	/	/	/	.	/
SMILES	HP1b chromo inh	CtBP-E1A blk	BAZ2B block	G9a inh	JMJD2A Tudor	Six1-Eya2 blk	ME-1 prolif	others
Cc1ccc(CCNC(=O)c2cc3n(n2)CCCN(Cc2ccc(C)cc2)C3=O)cc1	.	/	.	.	.	/	/
O=C(NC(=S)NNC(=O)c1ccccc1O)c1ccco1	.	.	?	?	35µM	-91	?
O=C(O)c1ccc2nc(C(F)(F)F)[nH]c2c1	.	.	.	.	.	.	/
Cc1ccc(NC(=O)Cn2nnc(-c3ccccc3)n2)c(C)c1	.	/	.	.	.	/	/
Brc1ccc(Cn2c(-c3ccc(Br)o3)nc3ccccc32)o1	.	/	13µM	40µM	.	.	?
Cc1ccc(C(=O)CCC(=O)Nc2ncccc2C)cc1	.	/	.	.[12.7 µM]	.	.	/
